Data as given in PubChem BioAssay (NCATS).
Where “and” joins values, the source holds several entries; their conditions need not be identical. Equal values may be shown once. Results filed as inconclusive are left out. Values without a mark were called inactive. Calls come from the whole dose curve; as a rule, active = well fitted curve in either direction with a large enough effect (not every such curve was filed as active); inconclusive = small, poorly fitted or top-dose-only effect, or another doubt; inactive = flat fitted curve, though single readings scatter.

Assay: NFAT Signaling Pathway (AID 444)
Conditions: Jurkat NFAT-bla M1, carbachol, beta-lactamase ratio, 5 h; at 7.69 µM (top of the series) unless noted
Source text: NCGC Assay Overview: The nuclear factor of activated T cells (NFAT) family of transcription factors has been found primarily in most immune system cells and some other non-immune cells. NFAT plays the immunomodulatory role, primarily in T-cell activation and differentiation. NFAT target genes are also involved in the regulation of apoptosis and differentiation in non-immune cell types. The NFAT sequence was engineered to the upstream of the ?-lactamase reporter gene and transfected into Jurkat cells with co-transfection of muscarinic receptor1 [provided by Invitrogen Corp]. When an extracellular stimulus, such as carbachol, binds to the GPCR M1 receptor, it stimulates a signaling cascade that activates NFAT response element and ?-lactamase expression by phosphorylating the NFAT binding protein. This cell based ?-lactamase reporter gene assay can accurately monitor any changes occurring along the NFAT pathway, and can be used for screening small molecule inhibitor or activator upon activation by carbachol EC50 concentration. A small molecular library were screened in a titration series resulting in AC50s (can be either IC50s or EC50s).
NCGC Assay Protocol Summary: The cells were prepared in RPMI 1640 medium containing 0.1% dialyzed FBS and 25 mM HEPES at 1.6 x 10^6cell/ml. The assay was performed in 1536-well plate format as follows: 5 ul of cell preparation 23 nl of compounds 1ul of carbachol (final concentration 1 uM) Briefly centrifuge the plates and incubate at 37 °C for 5 hours 1 ul of CCF4 dye mixture Incubate the plates at RT for 1 hour Read the plate in EnVision plate reader (Ex= 405nm, and Em1=460nm and Em2=530nm). The %Activity was determined from the ratio of 460nm/530nm. Data normalization and AC50 calculations were accomplished using GeneData software.
% is set by controls: 0 for no effect and ±100 for the full control effect.

| Structure (SMILES) | activity change, negative = inhibition |
| --- | --- |
| O=C(c1ccncc1)N1CCC[C@@]2(CCN(c3ncccn3)C2)C1 | 20.3% |
| CNc1oc(-c2cccs2)nc1C#N | 11.4% [at 17.2 µM] |
| CC(C)NC(=O)N1CCC2(CC1)CCN(C(=O)c1csnn1)CC2 | 6.85% |
| O=c1c(-c2cc(F)cc(F)c2)nc2cnc(N3CCOCC3)nc2n1C[C@H]1CCCO1 | -16% |
| COc1ccc(NC(=O)N2CC3(CCN(C(=O)c4c(C)noc4C)CC3)C2)cc1 | 15.1% |
| Cc1ccccc1-c1cc(NCc2ccccc2)ncn1 | -13.3% |
| CC(=O)NCCNc1nc(-c2ccccc2C(F)(F)F)nc2ccccc12 | 4.42% |
| c1ccc(-c2ccc(N3CC4(CCNCC4)C3)cc2)cc1 | 4.74% |
| COCCn1c(=O)c(C)nc2cnc(Oc3ccccc3)nc21 | -4.22% |
| CS(=O)(=O)N1CCC2(CC1)CN(C(=O)Nc1ccccc1)C2 | 11.2% |
| COc1ncc2nc(-c3cccs3)c(=O)n(-c3ccccc3)c2n1 | -4.96% |
| O=C(c1cnccn1)N1CCC2(CC1)CN(c1ccncc1)C2 | -19.4% |
| N#CCCn1c(=O)c(-c2cc(F)cc(F)c2)nc2cnc(OCc3ccccc3)nc21 | -0.0706% |
| Fc1ccc(Nc2ccnc(-c3ccoc3)n2)cc1 | 6.01% |
| COC(=O)N1CCC[C@@]2(CCN(C(=O)Nc3cccc(F)c3)C2)C1 | -2.35% |
| CN(C)Cc1ccccc1-c1cc(NC2CC2)ncn1 | -10% |
| O=C(c1ccco1)N1CCC2(CC1)CCN(c1cccc(-c3ccccc3)c1)CC2 | -13.9% |
| COc1ncc2nc(-c3cccs3)c(=O)n(CCc3ccccc3)c2n1 | 11.4% |
| CN(Cc1ccco1)c1ncnc2ccc(-c3ccoc3)cc12 | -26.3% |

| Structure (SMILES) | activity change, negative = inhibition |
| --- | --- |
| COCCn1c(=O)c(C)nc2cnc(N(C)C)nc21 | 13.3% |
| Cc1cnc(CNc2ncncc2-c2ccccc2C#N)cn1 | -5.21% |
| COc1ccccc1-c1cc(NCc2cccc(C)c2)ncn1 | 1.95% |
| O=C(Nc1cccc(F)c1)N1CC[C@@]2(CCCNC2)C1 | -0.699% |
| Cc1noc(C)c1-c1cc(NCc2ccccc2)ncn1 | -10.6% |
| COCCn1c(=O)c(-c2ccc(Cl)cc2)nc2cnc(OC)nc21 | 0.766% |
| N#Cc1cccc(NC(=O)N2CC[C@@]3(CCCNC3)C2)c1 | 9.18% |
| Cc1ccccc1-c1nc(NCc2cccs2)c2ccccc2n1 | -9.98% |
| COc1ccc(-n2c(=O)cnc3cnc(OC)nc32)cc1 | -7.79% |
| O=c1c(-c2ccc(F)cc2)nc2cnc(Oc3ccccc3)nc2n1Cc1cccs1 | 2.8% |
| COc1ccccc1CNc1ncncc1-c1cccnc1 | 2.12% |
| COc1ncc2nc(-c3cc(F)cc(F)c3)c(=O)n(C)c2n1 | -1.78% |
| O=S(=O)(c1ccccc1)N1CCC2(CCCN(c3ncccn3)C2)CC1 | 5.51% |
| CC(C)NC(=O)N1CCCC2(CCN(C(=O)c3ccncc3)CC2)C1 | 8.27% |
| CN1CCN(c2ncc3ncc(=O)n(CCC#N)c3n2)CC1 | -4.67% |
| COc1ccccc1CCn1c(=O)c(-c2cccc(F)c2)nc2cncnc21 | -17.1% |
| COc1ccc(CNc2ccnc(-c3ccc4c(c3)OCO4)n2)c(OC)c1 | -5.96% |
| Clc1ccccc1-c1nccc(-n2ccnc2)n1 | -0.584% |
| COc1ccc(-n2c(=O)c(-c3cn(C)c4ccccc34)nc3cnc(N4CCOCC4)nc32)cc1 | -2.62% |

Same assay, conditions: Jurkat NFAT-bla M1, carbachol, beta-lactamase ratio, 5 h; at 17.2 µM (top of the series)

| Structure (SMILES) | activity change, negative = inhibition [%] |
| --- | --- |
| CCCNC[C@H](O)COc1ccccc1C(=O)CCc1ccccc1 | 3.46 |

Same assay, conditions: Jurkat NFAT-bla M1, carbachol, beta-lactamase ratio, 5 h; at 38 µM (top of the series)

| Structure (SMILES) | activity change, negative = inhibition |
| --- | --- |
| CCCNC[C@H](O)COc1ccccc1C(=O)CCc1ccccc1 | 1.4% and 9.3% |
